Laboratory results taken from PubChem BioAssay (NCI).
The panel holds about 83,000 compounds, 20% with a hit somewhere; the sample as a whole holds those more often.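 The test compound was applied at a single concentration to cells in 96-well plates for 48 hours, and percent growth was recorded.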 Calls of active or inactive are those of the source. Rule for the calls: active = growth percent below 10; inactive = the rest.

system: UACC-62 melanoma; assay: NCI-60 one-dose screen, 48 h (100 = growth as untreated, 0 = no growth, -100 = all killed); conditions: 10 µM

Q: Which growth does the source give for `C/C(=C/CCC(C)[C@@H]1CC[C@]2(C)C3=C(CC[C@@]12C)[C@@]1(C)CCC(=O)C(C)(C)[C@@H]1CC3)C(=O)O` (some centres undefined) here?
A: The growth was -92.4% (active).

Q: For `N#CC1=CC2CN(Cc3ccccc3)C1C1C(=O)N(c3ccccc3)C(=O)C21` (centres undefined), which growth is on record?
A: The growth was 90.7% (inactive).

Q: For `COC(=O)C1OC1c1cc([N+](=O)[O-])ccc1OC` (centres undefined), which growth is on record?
A: The growth was 106% (inactive).

Q: With `O=c1cn[nH]c2ccc(Br)cc12` as the compound, how does the growth read?
A: Its growth is 112% (inactive).

Q: `COc1cc(CNC(=O)C2CSC3(C)c4ccccc4C(=O)N23)cc(OC)c1OC` (centres undefined) was tested. Which growth did it give?
A: The growth was 92.5% (inactive).

Q: With `O=C1/C=C/[C@@H](O)[C@@H]2C[C@@H](O)C[C@H]2/C=C/CCC[C@H](C(F)(F)F)O1` as the compound, how does the growth read?
A: Its growth is -3.9% (active).

Q: With `O=C1CCn2c1c(O)c1ccccc1c2=O` as the compound, how does the growth read?
A: The growth was 113% (inactive).

Q: With `COc1ccc(/C(=N\N)C(=O)c2ccccc2)cc1` (tested in a mixture with another compound) as the compound, how does the growth read?
A: Its growth is 92.8% (inactive).

Q: Which growth does the source give for `O=C(CCl)Nc1ccc(Cc2ccc(NC(=O)CCl)cc2)cc1` here?
A: Its growth is -9.18% (active).

Q: `CCOC(=O)C1=CSC2=NC3=C(CCC/C3=C\c3cc(OC)c(OC)c(OC)c3)C(c3cc(OC)c(OC)c(OC)c3)N12` (centres undefined) was tested. Which growth did it give?
A: Its growth is 74.4% (inactive).

Q: For `C=CCSC(CC)(CC)C(=O)NC`, which growth is on record?
A: Its growth is 103% (inactive).

Q: Which growth does the source give for `CCN(CCCNc1cc2c(c(N)c1S(=O)(=O)O)C(=O)c1ccccc1C2=O)c1ccccc1` here?
A: The growth was 92.1% (inactive).

Q: For `Cc1ccc(S(=O)(=O)N/N=C2\CCCc3ccccc32)cc1`, which growth is on record?
A: The growth was 92.9% (inactive).

Q: With `COc1cc(-c2nn(-c3cccc(NC(=O)CCNc4ccc(N5CCOCC5)cc4)c3)cc2-c2ccncc2)ccc1Cl` as the compound, how does the growth read?
A: Its growth is 13.9% (inactive).
